Assay outcomes as filed in PubChem BioAssay.
EPAC1 antag: EPAC1 (human) antagonism; Potency, µM (doses to about 115 µM), for inactives: at the highest dose activity change, negative = inhibition, most hits filed as inhibitors; 360,000 compounds, 0.14% hits; EPAC1 GEF assay, Rap1b-BODIPY-GDP exchange fluorescence; AID 720709;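 note: plate controls were vehicle for no effect and positive control for full effect; nearly all actives have a fitted effect of over 50% in size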
EPAC1 ag: agonists of human EPAC1 | EPAC1 agonist qHTS, biochemical assay; response scale: 100% = response to 6.5 mM cAMP | Potency, µM (highest dose often 154 µM), inactives show at the highest dose activation, usual class: activators | 360,000 compounds, 0.073% hits; note: nearly all actives have a fitted effect of over 60% in size
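Read-out is the fluorescence drop as BODIPY-GDP leaves Rap1B (480 nm excitation, 540 nm emission), recorded every 5 minutes over 30 minutes. Reactions held 100 nM EPAC1, 250 nM Rap1B–BODIPY-GDP and 50 uM GDP, with 6.5 mM cAMP setting full activation.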
EPAC2 antag: blocks human EPAC2 exchange factor; Potency, µM (series often up to 114 µM), for the others: at the highest dose activity, negative = inhibition, actives largely listed as inhibitors; EPAC2 GEF exchange of Rap1B-BODIPY-GDP, fluorescence; Q8WZA2; AID 720708; 360,000 compounds, 0.18% hits; note: % is set by controls: 0 for no effect and ±100 for the full control effect; nearly all actives have a fitted effect of over 45% in size
Target sequence (Q8WZA2 whole entry, looked up): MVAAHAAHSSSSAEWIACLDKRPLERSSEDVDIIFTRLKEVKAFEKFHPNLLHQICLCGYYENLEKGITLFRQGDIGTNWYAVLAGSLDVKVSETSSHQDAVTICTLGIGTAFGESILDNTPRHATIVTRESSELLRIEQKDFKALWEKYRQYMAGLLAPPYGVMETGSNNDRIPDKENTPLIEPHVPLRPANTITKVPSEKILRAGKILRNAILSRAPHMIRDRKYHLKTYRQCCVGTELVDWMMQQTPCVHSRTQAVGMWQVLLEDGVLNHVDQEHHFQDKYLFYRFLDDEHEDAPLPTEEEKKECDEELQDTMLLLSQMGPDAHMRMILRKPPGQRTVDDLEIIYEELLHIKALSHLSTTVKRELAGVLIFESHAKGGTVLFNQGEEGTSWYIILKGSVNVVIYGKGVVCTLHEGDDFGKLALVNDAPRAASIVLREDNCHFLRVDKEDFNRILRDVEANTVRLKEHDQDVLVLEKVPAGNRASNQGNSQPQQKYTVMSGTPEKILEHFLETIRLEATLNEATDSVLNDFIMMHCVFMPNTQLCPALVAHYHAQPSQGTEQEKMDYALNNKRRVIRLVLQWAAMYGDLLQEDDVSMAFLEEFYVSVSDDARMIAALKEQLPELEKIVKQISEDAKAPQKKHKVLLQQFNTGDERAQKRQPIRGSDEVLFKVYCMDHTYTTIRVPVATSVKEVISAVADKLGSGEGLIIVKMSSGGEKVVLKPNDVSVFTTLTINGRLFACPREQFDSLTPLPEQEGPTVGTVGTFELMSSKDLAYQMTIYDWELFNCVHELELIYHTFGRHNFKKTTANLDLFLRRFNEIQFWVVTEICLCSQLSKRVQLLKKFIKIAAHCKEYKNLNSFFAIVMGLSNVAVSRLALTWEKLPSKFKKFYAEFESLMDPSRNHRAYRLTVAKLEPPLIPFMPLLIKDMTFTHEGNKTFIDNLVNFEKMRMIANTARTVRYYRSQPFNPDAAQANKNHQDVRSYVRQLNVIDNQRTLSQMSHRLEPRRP
B2AR arrestin: recruits beta-arrestin to the human beta2-adrenergic receptor. P07550. beta-arrestin recruitment to beta2AR, cell-based reporter. Potency, µM (titrated, usually from 46.1 µM), inactives show top-dose activation, most hits filed as activators. 330,000 compounds, 0.02% hits. AID 492947;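 note: 0% = DMSO controls and full agonism = EC100 isoproterenol or metaproterenol; nearly all actives have a fitted effect of over 65% in size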
EPAC2 ag: EPAC2 (human) agonism; Q8WZA2; EPAC2 activation, biochemical qHTS; response scale: 100% = 6.5 mM cAMP response; Potency, µM (titrated, usually from 154 µM), without a hit: at the top dose activation, usual class: activators; 360,000 compounds, 0.079% hits; note: nearly all actives have a fitted effect of over 50% in size
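Setup: EPAC2 100 nM, labeled Rap1B complex 250 nM, free GDP 50 uM. Compound titrations pinned in, brief spin, 5 min room temperature incubation. Kinetic fluorescence read over 30 min, normalized to 6.5 mM cAMP.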
* marks the source's active call; other numbers are inactive results; i = inactive; ? = inconclusive; . = no result given. A selection: hits, their analogues and other compounds. The true share with any hit is near 0.4%. Calls come from the whole dose curve; as a rule, active = well fitted curve in the direction sought with a large enough effect; inconclusive = small, poorly fitted or top-dose-only effect, or another doubt; inactive = no such curve, though single readings can be large; an effect the other way counts as inactive or inconclusive. Potency is the fitted concentration of half-maximal effect.

SMILES | EPAC1 antag | EPAC1 ag | EPAC2 antag | B2AR arrestin | EPAC2 ag
O=C1NC(=S)S/C1=C/c1ccc(OC(=O)c2ccco2)cc1 | -1.1% | 4.2% | ? | -0.6% | 13.2%
Cc1ccc(C)c(NC(=O)CSc2nc3nc(-c4cccs4)cc(C(F)(F)F)c3c(=O)[nH]2)c1 | -21.8% | 0.7% | -5.1% | 14.4% | -5.7%
CC(C)c1ccc(CNc2ncccn2)cc1 | -12.0% | 3.9% | 2.5% | -0.2% | 7.2%
COc1ccc(S(=O)(=O)N2CCC(C(=O)NCc3ccncc3)CC2)cc1OC | -10.3% | -5.5% | 0.9% | -0.2% | 7.1%
O=C(O)c1cccc(N2C(=O)c3cccc4cccc(c34)C2=O)c1 | ? | -0.9% | -10.8% | -0.3% | 10.5%
CCN(CC)C1=CC2=CC(=C(C#N)C#N)CCC2CC1 (stereo unspecified) | 226.4% | ? | i | 1.3% | 100µM*
Oc1ccc(Br)cc1C=Nc1cccn2cc(-c3ccccc3)nc12 | 0.1% | 2.5% | 79.4µM* | 3.4% | -16.9%
COC(=O)c1cc(C(=O)c2ccc(Cl)cc2)n2c(=O)/c(=C\N(C)C)sc12 | -4.7% | 11.9% | 93.4% | -0.1% | 100µM*
CCN(CC)CCOc1ncnc2c1oc1ccccc12 | 0.0% | 6.4% | 7.7% | 0.1% | 0.8%
CCOC(=O)c1sc2nc3c(SCC(=O)O)cc(C(=O)c4ccccc4O)cn3c(=O)c2c1C | -0.7% | 4.5% | 11.1% | -0.3% | 2.7%
COc1ccc(C(=O)/C=C/c2ccc(OC)c(COc3ccc(F)cc3)c2)cc1 | -12.1% | 14.5% | -1.8% | 0.0% | 10.8%
O=C(COC(=O)Cn1cnc2ccccc2c1=O)Nc1ccccc1OC(F)F | -25.2% | 8.2% | -5.1% | -0.5% | 11.6%
COc1cc(NC(=O)c2cc3nc(-c4ccccc4)cc(-c4ccccc4)n3n2)cc(OC)c1OC | 56.2µM* | 7.5% | -14.5% | -0.1% | 17.9%
O=C(CCC1CCCC1)Nc1ccc([N+](=O)[O-])cn1 | 103.1% | 112µM* | 9.5% | -0.4% | -1.9%
CC1=NCCN1S(=O)(=O)c1c(C(C)C)cc(C(C)C)cc1C(C)C | -17.9% | -4.1% | 79.4µM* | 0.2% | -3.7%
C#CCOCCOCCOCCNc1nc(N2CCN(C(=O)CCCCCCCCCCNC(=O)[C@H](CCCCN)n3cc(C[C@@H](C)CC)nn3)CC2)nc(N2CCN(C(=O)CCCCCCCCCCNC(=O)[C@H](CCCN=C(N)N)n3cc(C[C@@H](C)CC)nn3)CC2)n1 | ? | 27.1% | ? | 0.0% | 11.3%
O=C(Cc1ccc(Cl)cc1)Nc1ccc(S(=O)(=O)Nc2ncccn2)cc1 | -4.9% | -2.6% | -11.5% | -0.5% | 4.1%
O=C(COC(=O)C1=COCCO1)Nc1ccc([N+](=O)[O-])cc1C(F)(F)F | 3.9% | 11.5% | -0.4% | 0.4% | 3.5%
O=C(NCc1ccc(Cl)nc1)c1csc(COCCO)n1 | 13.9% | -2.2% | 8.8% | . | 3.0%
COc1cc(/C=C(\C#N)c2nc3ccc(C)cc3[nH]2)cc([N+](=O)[O-])c1O | 28.2µM* | -2.8% | ? | 0.2% | 6.3%
CCOc1cc(/C=C2\C(=O)N(c3nc(-c4ccc(Br)cc4)cs3)N=C2c2ccccc2)ccc1O | 35.5µM* | -4.6% | 3.0% | 0.1% | -14.0%
C[C@H]1CN([C@@H](C)CO)C(=O)c2c(c3ccccc3n2C)-c2ccccc2CO[C@H]1CN(C)C(=O)[C@@H]1CCCN1C | 3.2% | 14.5% | -8.5% | . | -7.9%
CCN(Cc1ccc(OC)c(F)c1)C(=O)/C=C/c1ccc(S(=O)(=O)N2CCOCC2)cc1 | -21.4% | 7.9% | -11.2% | -0.3% | 17.4%
CCOc1ccc(C(=O)N/N=C/c2ccc(-c3ccc(S(=O)(=O)Nc4ncccn4)cc3)o2)cc1 | ? | 3.9% | -0.5% | 0.4% | 0.0%
O=C1NC(=S)S/C1=C\c1ccc(SCc2ccccc2)o1 | 22.4µM* | 19.0% | ? | 0.3% | 13.6%
SMILES | EPAC1 antag | EPAC1 ag | EPAC2 antag | B2AR arrestin | EPAC2 ag
CSCCC(NC(=O)c1ccco1)C(=O)NCC(c1ccccc1)N(C)C (stereo unspecified) | 14.7% | 4.0% | 6.5% | -0.4% | -1.2%
O=C(Nc1ccccc1C(=O)O)c1cccc(NC(=O)c2ccccc2Br)c1 | -20.6% | -4.2% | 0.5% | -0.4% | 4.7%
NC(=S)N/N=C/c1ccccc1O | 8.2% | 3.4% | 4.7% | -0.3% | 5.9%
Cc1ccc(-n2nc3ccc(NC(=O)/C=C/c4ccco4)cc3n2)cc1 | 22.4µM* | -1.0% | -16.0% | 0.6% | -0.5%
CC(C)n1cc(/C=C/c2cc[n+](C)cc2)c2ccccc21 | 71.8% | 100µM* | 71.8% | 0.4% | ?
O=c1cc(CN2CCN(S(=O)(=O)c3cccc(Cl)c3)CC2)c2ccc(O)cc2o1 | 79.4µM* | -6.9% | -8.6% | 0.0% | -12.1%
CCCCn1c(NC(=O)c2ccco2)c(S(=O)(=O)c2ccc(C)cc2)c2nc3ccccc3nc21 | -13.3% | -2.9% | -16.2% | 0.2% | 9.6%
COc1ccc(NC(=O)c2sc3nc(Cc4ccccc4)cc(C(F)(F)F)c3c2N)cc1OC | ? | 6.5% | -15.0% | -1.1% | 1.3%
O=C(O)c1cccc(N2C(=O)c3cc([N+](=O)[O-])cc4cc([N+](=O)[O-])cc(c34)C2=O)c1 | -10.0% | -4.4% | 50.1µM* | -1.1% | 7.2%
COc1cccc(S(=O)(=O)N(C)C[C@H]2OCc3cn(nn3)CCCC(=O)N([C@H](C)CO)C[C@@H]2C)c1 | -2.5% | 18.3% | -18.1% | . | 3.3%
O=C1Cc2ccccc2C(=O)N1 | 56.2µM* | 9.0% | ? | . | 19.9%
CN=c1scc(C)n1/N=C/c1ccc(O)c(O)c1O | 50.1µM* | -0.1% | -7.3% | -0.1% | 12.8%
Fc1ccc(C2=CC(c3ccco3)n3ncnc3N2)cc1 (stereo unspecified) | 7.3% | -0.1% | 11.4% | 0.1% | -3.4%
CC(C)n1cc(C(=O)c2ccccc2O)cc(C#N)c1=O | 9.7% | 1.5% | 1.3% | -0.2% | 4.6%
Cc1ccc(S(=O)(=O)N2CCC[C@H]2C(=O)OCCN2C(=O)c3ccccc3C2=O)cc1 | 1.4% | 8.5% | -4.0% | 0.2% | -0.9%
CCCCn1c(NS(=O)(=O)c2ccccc2)c(S(=O)(=O)c2ccc(C)cc2)c2nc3ccccc3nc21 | 50.1µM* | -0.6% | -8.8% | -0.7% | -17.7%
CNC(=O)c1c(NC(=O)c2ccc(S(=O)(=O)N3CCCC3)cc2)sc2c1CCN(C(C)C)C2 | . | . | . | 0.1% | .
Brc1ccc(/C=N/Nc2nc3ccccc3o2)cc1 | ? | 1.2% | 8.7% | 3.9% | 12.9%
O=C(Nc1cc(C(=O)Nc2ccccc2C(=O)O)cc(C(=O)Nc2ccccc2C(=O)O)c1)c1ccccc1 | 10µM* | 2.6% | -11.9% | 0.3% | 11.7%
CCOc1ccc(Oc2ccccc2NC(=O)CN2C(=O)NC3(CCCC3)C2=O)cc1 | -19.9% | 28.2µM* | -3.6% | -0.2% | -5.0%
Cc1c(CCC(=O)O)c(=O)oc2c(C)c3occ(-c4ccc(Cl)cc4)c3cc12 | 39.8µM* | ? | -13.8% | 0.5% | ?
COc1ccc(S(=O)(=O)NC(CCSC)C(=O)NC2CCCCC2)cc1 (stereo unspecified) | 50.1µM* | -46.9% | 1.5% | -0.2% | 0.3%
COc1ccc(C(CC(=O)N2CCOCC2)c2c(OC)cc(OC)c3c(-c4ccccc4)cc(=O)oc23)cc1 (stereo unspecified) | 4.8% | -9.0% | 50.1µM* | 0.3% | 6.2%
